# Compound activity: PubChem BioAssay, several laboratories
# TIM10 inh: TIM10 yeast growth inhibition; S. cerevisiae TIM10 strain growth, BacTiter-Glo luminescence, 24 h; inhibition, % at 10 µM; hit rate 1.4% among 330,000;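 active means inhibition of 40% or more at the single tested concentration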;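 further: wild-type TIM10 isogenic control strain grown at permissive 25 °C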
# tim10-1 inh: tim10-1 yeast growth inhibition; inhibition, % at 20 µM; S. cerevisiae tim10-1 ts strain growth, BacTiter-Glo, 24 h; AID 463190; hit rate 2.2% among 330,000;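 active means inhibition of at least 40%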;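 further: mutant grown at 25 °C; 0% = DMSO wells with yeast and 100% = wells holding no yeast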
# tim23-1 inh: growth inhibitors of tim23-1 mutant yeast; hit rate 1.3% among 330,000; inhibition, % at 20 µM; S. cerevisiae tim23-1 growth, BacTiter-Glo luminescence, 24 h; AID 463212;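 active means growth inhibition of the mutant yeast at or above 50%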;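 further: temperature-sensitive mutant grown at 25 °C; plate controls were DMSO-treated mutant yeast for no effect and medium wells lacking yeast for full effect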
# PfHsp90 yeast 2: inhibits growth of yeast expressing Plasmodium falciparum Hsp90; S. cerevisiae expressing PfHsp90, BacTiter-Glo ATP, 48 h; yeast lacking PDR1 and PDR3 efflux regulators; inhibition, % at 9.4 µM; hit rate 0.32% among 310,000; AID 504621;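 active means every replicate shows inhibition above about 80%, whatever the replicate mean, limit read from the data; inconclusive means mean inhibition reaches the set limit but some replicate falls short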;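 further: 0% = DMSO neutral controls and 100% = 20 µM radicicol positive controls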
# SKKanGAS inh: SKKanGAS growth inhibition. S. pyogenes SKKanGAS, kanamycin growth, BacTiter-Glo, 6 h. inhibition, % at 7.5 µM. hit rate 1.3% among 300,000;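 active means mean replicate score, as percent of positive control median, at least 50; inconclusive means mean below 50 but one replicate at or above 50; inactive means mean and every replicate below 50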;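 further: strain carries kanamycin resistance gene driven by streptokinase promoter and grows in 40 µg/ml kanamycin; loss of luminescence reflects streptokinase promoter inhibition or plain growth inhibition; 0% = median of DMSO wells and 100% = positive control at its reference dose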
# tim10-1 confirm: confirmation of tim10-1 mutant yeast growth inhibitors; shares compounds with tim10-1 inh; S. cerevisiae tim10-1 ts strain growth, BacTiter-Glo, 24 h; inhibition, % at 20 µM; hit rate 56% among 7,400; AID 463213;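 active means inhibition of yeast growth at or above a set limit in either of two repeat tests at 20 µM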;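 further: tim10-1 mutant grown at permissive 25 °C to find synthetic lethal compounds; 0% = DMSO yeast wells and 100% = medium wells without yeast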
# tim10 confirm: confirmation of TIM10 yeast growth inhibitors; shares compounds with TIM10 inh; S. cerevisiae tim10 strain growth, BacTiter-Glo luminescence, 24 h; inhibition, % at 10 µM; hit rate 63% among 4,600; AID 463215;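 active means inhibition of yeast growth at or above a set limit in either of two replicates at 10 µM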;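 further: this counterscreen used the strain with wild-type TIM10; 0% = yeast with DMSO and 100% = medium wells lacking yeast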
# * marks the source's active call; other numbers are inactive results; ? = inconclusive; · = no result given. Shown are actives, neighbours in structure and some others; about 4.4% of the full set was active somewhere.
SMILES,TIM10 inh,tim10-1 inh,tim23-1 inh,PfHsp90 yeast 2,SKKanGAS inh,tim10-1 confirm,tim10 confirm
CCCOc1ccc(CN(CCC#N)C(=S)NC(=O)c2ccccc2)cc1,42.9*,47.7*,42.2,-84.8,43.9,34.8*,-13.8
COc1ccc(NC(=O)NNC(=O)C(C)Oc2ccc3ccccc3c2)cc1 (stereo not drawn),8.3,6.3,13.9,-15.4,-14.8,·,·
COc1cccc(C2=CC(=O)CC(C)(C)C2)c1OC,4.8,11.6,21.1,-1.2,·,·,·
CC(C)Cn1c2c(c(O)c(C(=O)Nc3nccs3)c1=O)CCCC2,55.4*,42.7*,43.0,-47.6,34.6,38.9*,20.4
Cc1ccc(Nc2nnc(SCC(=O)c3ccc(Br)s3)s2)c(C)c1,46.1*,43.4*,38.0,-18.6,28.6,34.3*,-7.3
Nn1cnnc1N/N=C/c1cccc(Cl)c1Cl,52.3*,51.0*,38.3,10.9,16.0,50.2*,59.9*
COc1ccc(NC(=O)N2CCCc3ccccc32)c(OC)c1,10.4,23.5,29.1,9.5,11.7,·,·
N#C/C(=C\c1ccc([N+](=O)[O-])o1)C(=O)Nc1ccc(F)cc1,79.1*,54.7*,-106.9,105.5*,6.3,46.9*,96.0*
CCOC(=O)c1cccc(C2=CC(=O)C[C@H](c3ccc(OC)c(OC)c3)C2)c1,8.3,7.7,23.8,-23.8,·,·,·
Cn1c(=O)c2c(nc(N3CCN(c4ccccn4)CC3)n2Cc2ccccc2Cl)n(C)c1=O,50.8*,43.2*,23.7,-25.1,-6.5,27.6,35.4*
COC(C/C=C\C(=O)[C@H](C)OCc1ccccc1)OC,42.5*,44.1*,40.6,4.2,2.7,41.5*,26.4
O=C(NC1=NCCS1)c1cc(-c2cccnc2)nc2ccccc12,21.0,18.3,15.3,-26.6,-5.7,·,·
Cc1ccc(CNC(=O)c2ccccc2NC(=O)C2=CSCCO2)cc1,18.0,40.0,23.6,-24.0,-1.2,17.9,·
Cc1cc(C)nc(-n2nc(C)cc2NC(=O)c2cccc(S(=O)(=O)N(C)C)c2)n1,-6.7,5.0,-1.6,·,8.5,·,·
O=C1c2ccccc2C(=O)c2c1ccc1c(=O)n(C3CCCCC3)[nH]c21,50.5*,49.5*,44.1,-13.4,?,39.0*,53.6*
O=C(NCCN1CCOCC1)C(=O)NCC1OCCN1S(=O)(=O)c1ccccc1 (stereo not drawn),12.5,3.0,-6.2,1.9,-3.2,·,·
CCOC(=O)c1n[nH]n(-c2cc(Cl)cc(Cl)c2)c1=O,-17.4,-8.5,1.9,-5.6,-12.9,·,·
COc1cccc(N2CCN(C3CC(=O)N(c4ccc(Cl)c(Cl)c4)C3=O)CC2)c1 (stereo not drawn),40.9*,55.0*,3.8,-36.8,11.5,31.4*,39.8*
CCOc1cc(-c2noc(N)c2C#N)cc(OCC)c1OCC,67.0*,67.7*,47.5,6.4,-11.0,60.8*,58.2*
CC(C)N1C/C(=C/c2ccsc2)C(=O)/C(=C/c2ccsc2)C1,45.6*,40.4*,21.8,3.6,1.6,27.7,34.4*
O=C(Nc1ccccn1)c1ccc([N+](=O)[O-])o1,43.7*,44.1*,45.6,-0.4,-2.1,38.7*,34.6*
O=C(ON=C1CCN(S(=O)(=O)c2ccccc2)CC1)c1cccc(Cl)c1,46.8*,66.5*,45.3,·,-1.8,67.0*,55.0*
COc1cc(C(=O)NCc2ccc3c(c2)OCO3)c([N+](=O)[O-])cc1OC,-3.4,-1.4,0.5,6.4,-5.4,·,·
O=C(CSc1nc(=O)n(CCN2CCOCC2)c2c1CCCC2)Nc1ccc(F)cc1F,-1.5,-10.6,3.3,18.3,0.4,·,·
COc1cc(Cl)c(C)cc1NC(=O)CC1CCCC1,18.1,1.3,15.8,29.0,5.0,·,·
SMILES,TIM10 inh,tim10-1 inh,tim23-1 inh,PfHsp90 yeast 2,SKKanGAS inh,tim10-1 confirm,tim10 confirm
O=C(CCC(=O)c1cccs1)NNC(=O)c1ccc(Cl)cc1,3.2,-38.1,-9.5,-35.8,·,·,·
CN1CCC(N(C)C(=O)c2cc(S(=O)(=O)N(C)c3ccccc3)ccc2Cl)CC1,-8.4,2.0,-1.0,8.1,·,·,·
CCOc1ccc(N2CC(C(=O)Nc3nnc(CC)s3)CC2=O)cc1 (stereo not drawn),-6.8,17.2,17.1,-89.9,-9.1,·,·
CCOC(=O)COc1ccc2nsnc2c1,18.3,-14.4,8.8,16.0,1.2,·,·
Cn1c(Cl)cnc1C1CC(=O)c2cc(Cl)ccc2O1 (stereo not drawn),72.0*,65.8*,18.2,2.8,-11.4,57.8*,5.2
CCOC(=O)c1cnc2c(ccc3ccccc32)c1NCCCN(C)C,80.8*,49.5*,45.8,-15.6,-4.6,64.9*,79.8*
N/C(=N\OC(=O)CC1CCCCC1)c1cccc(Br)c1,73.0*,62.1*,41.0,-6.6,6.3,66.9*,61.9*
CCC1(c2ccc(F)cc2)NC(=O)N(CC(=O)NCC(=O)Nc2cccc(C)c2C)C1=O (stereo not drawn),3.3,-8.0,-1.6,-1.2,3.3,·,·
CCCN1C(=O)/C(=C/c2ccc(C)s2)NC1=S,45.2*,46.5*,36.3,-1.5,-30.1,12.2,40.5*
CC(C)C(=O)N1CCN(c2ccc(NC(=O)c3cccs3)cc2Cl)CC1,23.9,-14.4,34.2,23.9,-2.8,·,·
CC(=O)c1cccc(OCC(O)CNCC2COc3ccccc3O2)c1 (stereo not drawn),-20.5,21.0,17.9,11.6,-5.0,·,·
c1ccc(-c2ncnc3ccccc23)cc1,·,·,·,-3.4,·,·,·
Cc1cc(C)cc(N2C(=O)CC(Sc3ncn[nH]3)C2=O)c1 (stereo not drawn),41.2*,44.9*,42.6,-25.9,0.2,34.8*,32.3*
CCOc1c(OC(C)=O)ccc(/C=C2\N=C(SCC)SC2=O)c1[N+](=O)[O-],44.8*,50.0*,36.8,20.6,-3.3,46.0*,30.6*
COc1cc2c(cc1OC)C(COc1ccc(F)cc1)NCC2 (stereo not drawn),44.8*,43.2*,32.8,3.7,-9.8,36.0*,41.7*
Cc1ccc2nc(-c3ccccc3)cc(C(=O)N3CCN(S(=O)(=O)c4c(C)noc4C)CC3)c2c1,18.1,25.5,29.8,-1.4,·,·,·
Cc1ccc(NC(=O)CCC(=O)N/N=C/c2ccccc2O)cc1,2.3,-11.0,2.9,2.1,6.8,·,·
S=C(NN=C1C2CC3CC(C2)CC1C3)Nc1ccccc1,51.0*,59.7*,48.5,-0.1,-3.0,46.1*,-25.4
N/C(CCS(=O)(=O)c1ccc(Cl)cc1)=N\OC(=O)c1ccccc1Cl,51.4*,61.7*,41.8,4.2,-4.0,70.7*,50.5*
O=C(NC(=S)N1CCN(c2ccc(C(F)(F)F)cc2[N+](=O)[O-])CC1)c1cccs1,40.0*,43.8*,47.0,2.4,87.2*,21.1,9.2
N/C(=N\OC(=O)CC1CCCCC1)c1ccc(Cl)cc1,44.0*,42.2*,25.5,·,3.8,56.8*,34.3*
